Holding throughout (experiment): NCI-60 one-dose screen, 48 h (100 = growth as untreated, 0 = no growth, -100 = all killed)
The subject of one experiment is NCI-H23 lung. Conditions: 10 µM unless noted.
The next experiment has as its system HOP-62 NSCLC. Conditions: 10 µM unless noted.
The next experiment deals with NCI-H460 lung. Conditions: 10 µM unless noted.
A further experiment has as its system A549/ATCC NSCLC. The following applies: 10 µM unless noted.
The subject of the next experiment is RXF 393 renal. The following applies: 10 µM unless noted.
The subject of the next experiment is UACC-257 melanoma. The following applies: 10 µM unless noted.
The test system of the next experiment is U251 CNS. The following applies: 10 µM unless noted.
The subject of a further experiment is LOX IMVI melanoma. Conditions: 10 µM unless noted.
In the next experiment the test system is SK-MEL-28 melanoma. Conditions: 10 µM unless noted.
A further experiment relates to UO-31 renal. Conditions: 10 µM unless noted.
A further experiment has as its system TK-10 renal. Conditions: 10 µM unless noted.
In the next experiment the test system is A498 renal. Conditions: 10 µM unless noted.
For a further experiment, the system named is SR leukemia. The following applies: 10 µM.
The test system of a further experiment is OVCAR-4 ovarian. Conditions: 10 µM unless noted.
The subject of a further experiment is BT-549 breast. The following applies: 10 µM.
For another experiment, the system named is HCC-2998 colon. The following applies: 10 µM unless noted.
In the next experiment the test system is K-562 leukemia. The following applies: 10 µM unless noted.
The test system of the next experiment is SF-295 CNS. Conditions: 10 µM unless noted.
The next experiment relates to SK-MEL-2 melanoma. Conditions: 10 µM unless noted.
The test system of the next experiment is HL-60(TB) leukemia. Conditions: 10 µM unless noted.

The structures appear in SMILES notation. This is part of a sample that, as a whole, favours compounds with a hit. Of some 83,000 tested, about 20% had one in any assay.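 Single-concentration screen, 48 h exposure, 96-well plates. Endpoint: percent growth. Below 10 = active.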 A number with no mark means an inactive call. Activity calls are given as the source filed them.

For the compound `O=S(=O)(Cl)c1ccccc1` (tested in a mixture with another compound), the growth in the experiment with NCI-H23 lung is 106%; in the experiment with HOP-62 NSCLC it was 92.9%; in the experiment with NCI-H460 lung it was 103%; in the experiment on A549/ATCC NSCLC, 102%; in the experiment on RXF 393 renal it was 99.1%; in the experiment on UACC-257 melanoma, 97.1%. Besides, the growth in the experiment with U251 CNS is 93.7%; in the experiment on LOX IMVI melanoma, 98.8%; in the experiment on SK-MEL-28 melanoma, 103%; with UO-31 renal it was 85%; with TK-10 renal, 105%; in the experiment on A498 renal, 85%. For the same compound, the growth in the experiment with SR leukemia is 104%; with OVCAR-4 ovarian it was 106%; in the experiment on BT-549 breast, 99.5%; in the experiment with HCC-2998 colon, 100%.
`Cc1ccc(C(=O)C2CN(C)CCC2(O)c2ccc(C)cc2)cc1` (stereo not given): the growth is 103% in the experiment with NCI-H23 lung; 140% with HOP-62 NSCLC; 111% in the experiment with NCI-H460 lung; 104% in the experiment on A549/ATCC NSCLC; 123% in the experiment on K-562 leukemia; 128% in the experiment on RXF 393 renal. For the same compound, the growth with SF-295 CNS is 111%; with UACC-257 melanoma, 104%; in the experiment with U251 CNS, 104%; with LOX IMVI melanoma, 98.9%; with SK-MEL-28 melanoma it was 113%; with SK-MEL-2 melanoma, 124%. Moreover, the growth is 99.6% in the experiment on UO-31 renal; 108% with TK-10 renal; 94% in the experiment with A498 renal; 106% in the experiment on HL-60(TB) leukemia; 101% with SR leukemia; 106% in the experiment with OVCAR-4 ovarian. The growth in the experiment on HCC-2998 colon is 98.3%.
Regarding `CCN(CC)CCOc1c(C(C)C)cccc1C(C)C`, the growth in the experiment with NCI-H23 lung was 104%; in the experiment with HOP-62 NSCLC it was 96.7%; with NCI-H460 lung, 112%; in the experiment on A549/ATCC NSCLC it was 89.5%; in the experiment on K-562 leukemia, 111%; in the experiment on RXF 393 renal, 112%. The growth was 93.8% in the experiment on SF-295 CNS; 94.8% in the experiment with UACC-257 melanoma; 98.6% with U251 CNS; 99.5% in the experiment with LOX IMVI melanoma; 92.1% in the experiment on SK-MEL-28 melanoma; 96.9% in the experiment with SK-MEL-2 melanoma. Further, the growth in the experiment with UO-31 renal was 94.4%; in the experiment on TK-10 renal, 110%; in the experiment with A498 renal, 82.1%; in the experiment on HL-60(TB) leukemia, 107%; in the experiment on SR leukemia, -1.29% (active); in the experiment with OVCAR-4 ovarian, 99.3%. The growth in the experiment with BT-549 breast was 123%; in the experiment on HCC-2998 colon it was 102%.
As to `CC1(C)N=C(N)N=C(N)N1c1ccc(CNC(=O)Nc2ccc(S(=O)(=O)F)c(Cl)c2)c(Cl)c1`, the growth in the experiment on NCI-H23 lung was 31.1%; in the experiment with HOP-62 NSCLC, 29.4%; in the experiment on NCI-H460 lung, 7.59% (active); in the experiment with A549/ATCC NSCLC, 10%; in the experiment on K-562 leukemia it was 16.4%; in the experiment on RXF 393 renal it was 50.6%. Further, the growth in the experiment with UACC-257 melanoma was 23%; in the experiment with U251 CNS, 11.3%; with LOX IMVI melanoma it was 11.9%; in the experiment with SK-MEL-28 melanoma, 48.6%; in the experiment on SK-MEL-2 melanoma, 49.7%; in the experiment with UO-31 renal it was 88.2%. Besides, the growth was 22.6% in the experiment with TK-10 renal; 61.3% in the experiment on A498 renal; 21.8% in the experiment with HL-60(TB) leukemia; 34.6% with SR leukemia; 68.8% in the experiment with OVCAR-4 ovarian; 48.6% in the experiment with BT-549 breast. The growth in the experiment on HCC-2998 colon is 39.7%.
In the case of `CC12CCC(=O)C=C1C(O)CC1C2CCC2(C)C(O)CCC12` (stereo not given), the growth was 100% in the experiment with NCI-H23 lung; 102% in the experiment on NCI-H460 lung; 101% in the experiment with A549/ATCC NSCLC; 105% in the experiment with K-562 leukemia; 113% with RXF 393 renal; 105% with SF-295 CNS. Further, the growth with UACC-257 melanoma is 95%; in the experiment on U251 CNS it was 97.3%; in the experiment with LOX IMVI melanoma, 97.2%; in the experiment on SK-MEL-28 melanoma, 115%; in the experiment with SK-MEL-2 melanoma, 105%; in the experiment on UO-31 renal, 87.1%. Besides, the growth in the experiment on TK-10 renal was 104%; in the experiment on A498 renal it was 89.6%; with HL-60(TB) leukemia it was 101%; in the experiment on SR leukemia, 106%; with OVCAR-4 ovarian, 104%; in the experiment with BT-549 breast, 117%. Besides, the growth with HCC-2998 colon was 101%.
With `Cc1cc(NC(=O)/C=C/c2ccc([N+](=O)[O-])cc2)ccc1S(=O)(=O)F`, the growth in the experiment with NCI-H23 lung was 109%; in the experiment with HOP-62 NSCLC, 103%; in the experiment on NCI-H460 lung, 103%; with A549/ATCC NSCLC, 98.8%; in the experiment on K-562 leukemia, 94.7%; with RXF 393 renal, 119%. Also, the growth in the experiment with UACC-257 melanoma is 97.4%; with U251 CNS it was 102%; in the experiment with LOX IMVI melanoma, 102%; in the experiment on SK-MEL-28 melanoma, 110%; in the experiment on SK-MEL-2 melanoma, 107%; in the experiment with UO-31 renal, 71.8%. The growth in the experiment on TK-10 renal is 96.2%; in the experiment on A498 renal, 98.7%; in the experiment on HL-60(TB) leukemia, 98.5%; with SR leukemia, 81.3%; in the experiment on OVCAR-4 ovarian it was 103%; in the experiment on BT-549 breast it was 106%. In addition, in the experiment with HCC-2998 colon, the growth was 102%.
As for `O=S(=O)(F)c1ncnc2nc[nH]c12`, the growth in the experiment on NCI-H23 lung was 95.5%; in the experiment with HOP-62 NSCLC it was 86.5%; in the experiment with NCI-H460 lung, 103%; in the experiment on A549/ATCC NSCLC it was 98.5%; with K-562 leukemia, 92.3%; in the experiment with RXF 393 renal, 101%. The growth in the experiment with SF-295 CNS was 104%; in the experiment with UACC-257 melanoma, 105%; with U251 CNS, 98.5%; with LOX IMVI melanoma, 85.8%; in the experiment with SK-MEL-28 melanoma, 97%; in the experiment on SK-MEL-2 melanoma it was 85.8%. For the same compound, the growth is 66.9% in the experiment on UO-31 renal; 103% in the experiment with TK-10 renal; 97.2% in the experiment with A498 renal; 97.2% in the experiment on HL-60(TB) leukemia; 102% in the experiment on OVCAR-4 ovarian; 100% in the experiment with BT-549 breast. Moreover, in the experiment on HCC-2998 colon, the growth was 101%.
For the compound `COc1ccc(-c2ccc(OC)c(OC)c2OC)cc1`, the growth in the experiment with NCI-H23 lung is 46.1%; in the experiment on HOP-62 NSCLC, 26.9%; with NCI-H460 lung, 12%; in the experiment with A549/ATCC NSCLC, 38.2%; with K-562 leukemia, 10.1%; in the experiment on RXF 393 renal, 11.2%. For the same compound, the growth was -9.72% (active) in the experiment on SF-295 CNS; 43.2% in the experiment with UACC-257 melanoma; 22.9% with U251 CNS; 16.5% in the experiment on LOX IMVI melanoma; 49.6% in the experiment with SK-MEL-28 melanoma; 24% in the experiment on SK-MEL-2 melanoma. For the same compound, the growth with UO-31 renal is 39.4%; in the experiment on TK-10 renal it was 16.2%; in the experiment with HL-60(TB) leukemia it was -19.1% (active); in the experiment with SR leukemia, 16.9%; in the experiment with OVCAR-4 ovarian, 70.6%; with BT-549 breast, 20.2%. Besides, the growth in the experiment on HCC-2998 colon was 23.7%.
